# Data taken from PMC5540273 (PLoS ONE, 2017).
# Legend:
# Details in all cases: concentration: 1 μM, replicates: in singlicate; n = 1
# [1] = tested on: TLK1
# [2] = tested on: TLK2
# [3] = tested on: TNIK
# [4] = tested on: TNK1
# [5] = tested on: TNK2
# [6] = tested on: TNNI3K
# [7] = tested on: T1, TRKA
# T1 construct: gene NTRK1
# [8] = tested on: TRKB
# [9] = tested on: T2, TRKC
# T2 construct: gene NTRK3
# [10] = tested on: TRPM6
# 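Also: KINOMEscan kinase panel screen.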
compound,measurement,setting,value
CN1c2ccc(-c3ccc(C(N)=O)cc3)cc2-c2[nH]ncc2S1(=O)=O,%Inh,[1],36%
same,%Inh,[2],0%
same,%Inh,[3],45%
same,%Inh,[4],24%
same,%Inh,[5],0%
same,%Inh,[6],0%
same,%Inh,[7],0%
same,%Inh,[8],0%
same,%Inh,[9],0%
same,%Inh,[10],13%
CC(C)c1ccc(O)cc1Nc1ccnc2ccc(C(F)(F)F)cc12 [GW482059],%Inh,[1],0%
same,%Inh,[2],0%
same,%Inh,[3],0%
same,%Inh,[4],0%
same,%Inh,[5],0%
same,%Inh,[6],71%
same,%Inh,[7],12%
same,%Inh,[8],11%
same,%Inh,[9],37%
same,%Inh,[10],1%
COC(=O)C(Cc1ccccc1)NC(=O)NC1CCN(c2ccnc(Nc3ccc(F)cc3)n2)C1 (stereo not shown) [GSK1379714],%Inh,[1],10%
same,%Inh,[2],0%
same,%Inh,[3],6%
same,%Inh,[4],0%
same,%Inh,[5],4%
same,%Inh,[6],0%
same,%Inh,[7],98.2%
same,%Inh,[8],23%
same,%Inh,[9],25%
same,%Inh,[10],0%
Cc1ccc(NC(=O)Nc2ccc(Cl)cc2)cc1-c1ccc(C(=O)Nc2ccncc2)cc1 [GSK1398472],%Inh,[1],0%
same,%Inh,[2],0%
same,%Inh,[3],0%
same,%Inh,[4],0%
same,%Inh,[5],16%
same,%Inh,[6],25%
same,%Inh,[7],0%
same,%Inh,[8],0%
same,%Inh,[9],9%
same,%Inh,[10],14%
O=C(Nc1n[nH]c2nc(-c3cccs3)c(Br)cc12)C1CC1 [SB-735297],%Inh,[1],5%
same,%Inh,[2],0%
same,%Inh,[3],17%
same,%Inh,[4],33%
same,%Inh,[5],0%
same,%Inh,[6],98.6%
same,%Inh,[7],6%
same,%Inh,[8],41%
same,%Inh,[9],17%
same,%Inh,[10],18%
Nc1cccc(-c2ccc3c(N)n[nH]c3c2)n1 [GSK2192730],%Inh,[1],33%
same,%Inh,[2],21%
same,%Inh,[3],24%
same,%Inh,[4],0%
same,%Inh,[5],0%
same,%Inh,[6],0%
same,%Inh,[7],0%
same,%Inh,[8],0%
same,%Inh,[9],0%
same,%Inh,[10],18%
Cc1ccc(NC(=O)c2ccc(Cl)cc2)cc1-c1ccc(C(=O)Nc2ccncc2)cc1 [GSK1398467],%Inh,[1],8%
same,%Inh,[2],3%
same,%Inh,[3],0%
same,%Inh,[4],9%
same,%Inh,[5],25%
same,%Inh,[6],21%
same,%Inh,[7],0%
same,%Inh,[8],0%
same,%Inh,[9],25%
same,%Inh,[10],19%
CC(C)c1cc(-c2ccc3c(N)n[nH]c3c2)nc(N)n1 [GSK2250882],%Inh,[1],2%
same,%Inh,[2],0%
same,%Inh,[3],14%
same,%Inh,[4],0%
same,%Inh,[5],14%
same,%Inh,[6],0%
same,%Inh,[7],0%
same,%Inh,[8],0%
same,%Inh,[9],0%
same,%Inh,[10],0%
Fc1ccc(-c2nc3n(c2-c2ccncc2)CCS3)cc1 [GI98581],%Inh,[1],0%
same,%Inh,[2],0%
same,%Inh,[3],18%
same,%Inh,[4],0%
same,%Inh,[5],11%
same,%Inh,[6],2%
same,%Inh,[7],11%
same,%Inh,[8],0%
same,%Inh,[9],17%
same,%Inh,[10],23%
CNc1cc(-c2ccc3c(N)n[nH]c3c2)nc(N)n1 [GSK2224810],%Inh,[1],25%
same,%Inh,[2],20%
same,%Inh,[3],8%
same,%Inh,[4],0%
same,%Inh,[5],0%
same,%Inh,[6],2%
same,%Inh,[7],11%
same,%Inh,[8],0%
same,%Inh,[9],0%
same,%Inh,[10],0%
Cn1cncc1-c1cc2c(Nc3ccc(OCc4ccccc4)cc3)ncnc2cn1 [GW281179],%Inh,[1],18%
same,%Inh,[2],0%
same,%Inh,[3],0%
same,%Inh,[4],1%
same,%Inh,[5],20%
same,%Inh,[6],11%
same,%Inh,[7],0%
same,%Inh,[8],37%
same,%Inh,[9],0%
same,%Inh,[10],12%
COc1ccc(CSc2nnc(-c3ccc4c(c3)CCO4)o2)cc1,%Inh,[1],0%
same,%Inh,[2],0%
same,%Inh,[3],0%
same,%Inh,[4],0%
same,%Inh,[5],0%
same,%Inh,[6],0%
same,%Inh,[7],0%
same,%Inh,[8],0%
same,%Inh,[9],0%
same,%Inh,[10],0%
COc1cccc(NC(=O)Nc2ccc(C)c(-c3ccc(C(=O)Nc4ccncc4)cc3)c2)c1 [GSK1398474],%Inh,[1],11%
same,%Inh,[2],0%
same,%Inh,[3],0%
same,%Inh,[4],10%
same,%Inh,[5],16%
same,%Inh,[6],20%
same,%Inh,[7],4%
same,%Inh,[8],0%
same,%Inh,[9],2%
same,%Inh,[10],31%
CS(=O)(=O)CCNCc1nc(-c2ccc3ncnc(Nc4ccc(OCc5ccccc5)c(Cl)c4)c3c2)cs1.Cl [GW582764],%Inh,[1],0%
same,%Inh,[2],0%
same,%Inh,[3],0%
same,%Inh,[4],4%
same,%Inh,[5],14%
same,%Inh,[6],0%
same,%Inh,[7],0%
same,%Inh,[8],41%
same,%Inh,[9],54%
same,%Inh,[10],0%
Cc1ccc(NC(=O)Nc2ccccc2)cc1-c1ccc(C(=O)Nc2ccncc2)cc1 [GSK1398471],%Inh,[1],19%
same,%Inh,[2],4%
same,%Inh,[3],0%
same,%Inh,[4],18%
same,%Inh,[5],13%
same,%Inh,[6],49%
same,%Inh,[7],23%
same,%Inh,[8],0%
same,%Inh,[9],0%
same,%Inh,[10],27%
Cc1nccc(-c2c(-c3ccc(F)cc3)ncn2CCCN2CCOCC2)n1.Cl [SB-282975],%Inh,[1],0%
same,%Inh,[2],0%
same,%Inh,[3],0%
same,%Inh,[4],37%
same,%Inh,[5],26%
same,%Inh,[6],0%
same,%Inh,[7],0%
same,%Inh,[8],0%
same,%Inh,[9],16%
same,%Inh,[10],0%
